The list is not random: actives were taken first. Their share in the collection is about 1.2%.
ABCB6 inh 2 – inhibitors of human ABC transporter ABCB6; Q9NP58; K562-ABCB6 porphyrin accumulation, flow cytometry, 1 h; stronger effect = lower value; fluorescence ratio to DMSO, % at 10 µM; actives 0.19% (n = 360,000);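 active means fluorescence ratio to DMSO below 75%, the collection mean minus 3 SD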;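 further: signal is porphyrin accumulated inside mitochondria; 100% equals median channel fluorescence of DMSO control wells; lower ratio means ABCB6 inhibition with less porphyrin fluorescence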
Target sequence (Q9NP58 whole entry, looked up): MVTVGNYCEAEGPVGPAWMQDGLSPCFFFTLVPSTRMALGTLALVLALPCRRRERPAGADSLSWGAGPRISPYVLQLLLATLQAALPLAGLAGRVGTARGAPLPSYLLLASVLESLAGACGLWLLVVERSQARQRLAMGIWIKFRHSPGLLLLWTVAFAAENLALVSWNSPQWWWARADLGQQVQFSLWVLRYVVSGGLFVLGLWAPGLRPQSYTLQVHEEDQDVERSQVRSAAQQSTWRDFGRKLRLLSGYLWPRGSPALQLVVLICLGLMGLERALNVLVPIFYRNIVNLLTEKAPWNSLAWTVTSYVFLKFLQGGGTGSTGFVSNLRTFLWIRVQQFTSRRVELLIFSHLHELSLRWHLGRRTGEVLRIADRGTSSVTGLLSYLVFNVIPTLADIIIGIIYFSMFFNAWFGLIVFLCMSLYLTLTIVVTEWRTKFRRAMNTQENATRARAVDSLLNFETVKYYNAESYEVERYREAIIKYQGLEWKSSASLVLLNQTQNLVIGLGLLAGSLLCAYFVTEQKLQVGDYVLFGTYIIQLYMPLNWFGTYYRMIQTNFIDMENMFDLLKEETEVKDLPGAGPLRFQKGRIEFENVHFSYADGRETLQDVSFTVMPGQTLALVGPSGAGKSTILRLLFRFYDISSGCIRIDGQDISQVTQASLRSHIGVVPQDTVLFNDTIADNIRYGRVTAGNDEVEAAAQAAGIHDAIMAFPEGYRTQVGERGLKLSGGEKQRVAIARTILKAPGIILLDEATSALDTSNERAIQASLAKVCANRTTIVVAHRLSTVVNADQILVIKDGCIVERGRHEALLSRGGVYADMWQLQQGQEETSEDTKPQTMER
CR mimetic SO – yeast age-related superoxide inhibition as caloric restriction mimetic; S. cerevisiae aged cells, superoxide DHE fluorescence; stronger effect = lower value; superoxide response (% of plate mean), % at 10 µM; actives 0.18% (n = 330,000); AID 2690;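 active means superoxide response under a set limit, about three screen SD below normal, cut at about 65% in these data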;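 further: yeast aged for seven days with compound at 30 °C before DHE staining; 100% = average MFI of all compound-treated wells on the plate with controls excluded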
Platelet DG rel – modulates dense granule release in human platelets | AID 1663 | inhibition, %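 (compounds screened at 7.5 µM in platelet-rich plasma)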 | actives 0.22% (n = 300,000) | human platelet-rich plasma, SFLLRN dense granule ATP release, luminescence;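 active means mean replicate score, as percent of positive control, at or above 50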
VLA-4 inh – inhibition in a human VLA-4 binding assay; inhibition, % (about 7 µM as worked out from the volumes in the protocol); VLA-4 expressing cells, ligand binding flow cytometry; P13612; actives 0.2% (n = 330,000); in the data active means inhibition above about 50%
SKN-1 block – C. elegans SKN-1 inhibition; actives 0.49% (n = 360,000); inhibition, % at 21.8 µM; C. elegans VP596 Pgst-4::GFP/RFP ratio, acrylamide-induced, 24 h;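 active means interference check ratio from 0.5 to 1.5 plus GFP to RFP signal ratio inhibition reaching or exceeding a fixed threshold, cut at about 30% in these data, passing the limit was not always enough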
VLA-4 allo CP – human VLA-4 allosteric modulation in cherry picked compounds; shares compounds with VLA-4 inh; U937 cells, HUTS-21 LIBS mAb binding, flow cytometry; LDV ligand present at threefold Kd; inhibition, % at 6.7 µM; actives 2% (n = 1,300); in the data active means inhibition above about 40%;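 further: 0% = ligand without compound and 100% = no ligand background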
* = called active by the depositor; / = no result shown.

SMILES	ABCB6 inh 2	CR mimetic SO	Platelet DG rel	VLA-4 inh	SKN-1 block	VLA-4 allo CP
COc1ccc(N2C(=O)CC(N3CCCCC3)C2=O)cc1 (stereo unspecified)	95	93	7	0	3	-3
CCN(c1ccc(OC)cc1)S(=O)(=O)N1CCCC(C(=O)NCc2ccc(OC(C)C)cc2)C1 (stereo unspecified)	95	/	/	/	-5	/
O=C(c1cc(-c2ccncc2)nc2ccccc12)N1CCN(c2ncccn2)CC1	99	119	/	-9	9	0
O=C(Nc1c[nH]c(=O)[nH]c1=O)c1ccccc1Cl	102	100	1	0	1	/
O=C1COc2ccc(N3C(=O)c4ccccc4C3=O)cc2N1	/	105	3	52*	/	9
Cc1ccc(NC2=NC3(CCCCC3)N=C(N)N2)c(C)c1	90	100	3	9	-5	/
CCOC(=O)c1cccc(NC(=O)CN(c2ccc(C)cc2)S(=O)(=O)c2c(C)n[nH]c2C)c1	116	93	-1	57*	-8	-7
CCCCN1C(=O)C(=O)c2cc(Cl)ccc21	102	94	/	55*	7	51*
CCC(=O)c1cn(CC(=O)Nc2cccc(C)c2C)c2ccccc12	95	92	-4	23	3	3
CCOc1ccc(N(CC(=O)Nc2ccc(C)c(C)c2)S(=O)(=O)c2c(C)[nH]c(=O)[nH]c2=O)cc1	100	88	6	-1	0	-8
O=C(Cc1c[nH]c2ccccc12)NCc1ccncc1	108	106	-5	2	3	/
S=c1[nH]nc(-c2ccco2)n1/N=C/c1ccc(Cl)c(Cl)c1	99	87	-14	0	-2	/
Cc1c(NC(=O)C2CCCN2S(=O)(=O)c2ccccc2)c(=O)n(-c2ccccc2)n1C (stereo unspecified)	93	78	-4	5	-16	3
CC1(C(=O)NCc2cccc3ccccc23)CCN1C(=O)C1(c2ccccc2)CCCC1 (stereo unspecified)	92	/	/	/	8	/
CC(C)C(NC(=O)c1ccccc1)c1nnc(SCC(=O)Nc2nccs2)n1C (stereo unspecified)	99	107	2	58*	-19	3
Cc1sc(NC(=O)CSc2nnnn2C(C)C)c(C#N)c1C	107	98	1	0	-7	/
CCN(CC)CC(C)CNC(=O)C1(O)c2ccccc2NC(=O)N1c1ccc(Cl)c(Cl)c1 (stereo unspecified)	98	88	5	8	5	/
CC1CCCC(C)N1CCCNC(=O)c1ccc2nc(N3CCCCC3)sc2c1 (stereo unspecified)	100	103	9	51*	4	3
COC(=O)[C@]1(Cc2ccccc2)N[C@H](CN(C)S(=O)(=O)c2ccc(C(C)(C)C)cc2)[C@@H]2C(=O)N(Cc3ccccc3)C(=O)[C@@H]21	97	112	/	-16	9	-6
CN(c1cccc(F)c1)c1cc2c(c3c1ccn3C)C1CCC2O1 (stereo unspecified)	104	/	/	/	10	/
COc1c(C(=O)Nc2c(C)n(C)n(-c3ccccc3)c2=O)ccc2ccccc12	100	103	1	-1	-13	0
COCCNC(=O)c1ccccc1NC(=O)COc1ccccc1	93	90	7	-2	11	-19
CCOC(=O)Cc1nnc(Nc2cccc(O)c2)c2ccccc12	106	97	-1	89*	-9	-15
Cc1ccc(S(=O)(=O)C(NC(=O)c2ccccc2)=C(Cl)Cl)cc1	90	80	1	54*	-10	-1
CCn1nnnc1SCC(=O)Nc1sc(C)c(C)c1C#N	90	91	-11	94*	11	-1
Fc1ccc(-c2nc3ccc(Cl)cn3c2Cc2cccc(F)c2)cc1	101	/	/	/	11	/
CC(=O)Nc1ccc(S(=O)(=O)Nc2nc3ccccc3nc2Cl)cc1	97	91	-6	42	5	5
CCOC(=O)c1ccc(N2C(=O)c3n[nH]c(C)c3C2c2ccc(OC)cc2OC)cc1 (stereo unspecified)	100	98	-5	1	13	/

Screening data: PubChem BioAssay, several laboratories
